The whole screen tested about 260,000 compounds, of which about 1,500 (0.58%) were called active. Not shown: some 5% with an inconclusive outcome.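 The calls were made as follows: active = inhibition above a set limit at one or more doses, reproduced on every date tested; inconclusive = results disagree between test dates, or hit never tested in dose response; inactive = the rest.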 The list is a sample of the results. Potency and affinity values are given separately.
biological target: Virion infectivity factor (Human immunodeficiency virus type 1 group M subtype B (isolate BH10)) + Virion infectivity factor (Human immunodeficiency virus type 1 group M subtype B (isolate BRU/LAI)) + Virion infectivity factor (Human immunodeficiency virus type 1 group M subtype B (isolate PCV12)) + Virion infectivity factor (Human immunodeficiency virus type 1 group M subtype B (isolate HXB2)) + DNA dC->dU-editing enzyme APOBEC-3G (Homo sapiens) (UniProt P69720+P69721+P69722+P69723+Q9HC16); experiment: inhibitors of Vif binding to APOBEC3G peptide, primary screen, biochemical, TR-FRET, GST-Vif 1-94, biotin-A3G peptide, dose response retest (AID 1117319); settings: active compounds read high;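 also: Vif residues 1-94 fused to GST binding biotinylated APOBEC3G peptide 110-148; 0% = full assay without inhibitor and 100% = GST in place of GST-Vif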

inhibition, inactive:
Cc1cc(SCC(=O)OC(C)C(=O)N(C)c2ccccc2)nc2ccccc12 (stereo not drawn) -7.66%, COC(=O)c1ccc(CNC(=O)Cn2nnnc2CN(C)C(C)C)cc1 -4.98%, COCCNC(=O)CSc1cc(-c2ccccc2)c2ccc(OC)cc2n1 -24.8%, COc1ccccc1CNC(=O)c1ccc(OC(C)C)cc1 -1.85%, O=C(NCc1cccnc1)c1nn2cccnc2c1Cl 14.7%, O=C(CSc1nnc2ccccn12)NNC(=O)c1cccc([N+](=O)[O-])c1 -9.15%, COc1cc2nc(CCc3ccccc3)oc(=O)c2cc1OC 19.2%, Clc1cc2nc3ccccn3c2cc1Cl -1.52%, N#Cc1ccc2c(c1)nc1ccccn12 16.5%, CC1=CN2CC(O)CN=C2C=C1 (stereo not drawn) -3.44%, Cc1cnc(C(=O)OCC(=O)N(Cc2ccccc2)C(C)(C)C)cn1 -7.28%, Cc1cc(C(=O)OCC(=O)c2ccc3c(c2)OCCO3)c(C)o1 7.16%, COC(=O)CCN(C(=O)c1ccc(Cl)c([N+](=O)[O-])c1)c1ccccn1 21.1%, CN1c2ccc([N+](=O)[O-])cc2N(C)C1(C)c1ccccc1 (stereo not drawn) -8.03%, O=[N+]([O-])c1ccc2c(c1)N([O-])C1(CCCCC1)[N+]2=O -0.91%, O=C(COC(=O)c1ccc(S(=O)(=O)N2CCOCC2)cc1)Nc1ccccc1F -5.99%, C=CCN(CC=C)C(=S)NC(=O)c1ccc(OC)c(Br)c1 3.9%, C=CCN(CC=C)C(=S)NC(=O)c1ccc(C)c(Br)c1 3.99%, C[n+]1ccn(CC(=O)c2cccs2)c1 -0.3%, O=[N+]([O-])c1ccc2nc(CN3CCCCC3)[nH]c2c1 -2.67%, Nc1ccc(C(=O)C(=O)c2ccc(N)cc2)cc1 -4.86%, Nc1ccc(C(=O)NCCCCCCNC(=O)c2ccc(N)cc2)cc1 -3.48%, CC(C)=CCN1CCN(Cc2cccn2-c2nccs2)CC1CCO (stereo not drawn) 3.13%, C/C(=N\NC(=O)CNC(=O)c1ccco1)c1ccc(Br)cc1 -0.8%, CCn1c(/C=C/c2ccc(O)c(O)c2)nc2ccccc2c1=O 23.1%, COc1ccc(/C=C/c2nc3ccccc3c(=O)n2-c2cccc(C(=O)O)c2)cc1 -12.6%, CC1(C)Cc2c(C#N)c(N)sc(=S)c2CO1 18.9%, N#Cc1c(N)sc2c1CCCCCC2 22.4%

Reference: PubChem BioAssay AID1117319 (Southern Research Institute, 2015)
